# According to PubChem BioAssay (EPA / NIEHS):
# Activity calls are given as the source filed them. Rule for the calls: active = hit-call score of the fitted dose curve at least 0.9, where 1 is the maximum; inactive = score below 0.9.
# How the values were obtained:
# [1] = APR_HepG2_CellCycleArrest_24hr: Apredica 24-hour HepG2 Assay for Cell Cycle Arrest (AID 2282905); settings: imaging, actives raise or lower the signal;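 note: cell cycle arrest scored as ratio of 2N to 4N nuclear DNA content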
# Procedure, shortened: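 HepG2, 24 hr dosing, 10-pt 0.39–200 uM in duplicate, 0.5% DMSO. Fixed 3.7% formaldehyde, permeabilized 0.5% Triton X-100, Hoechst 33342 2 ug/mL. Imaged 20x; nuclear DNA content quantified; bidirectional fit vs DMSO.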
# [2] = APR_HepG2_NuclearSize_24hr: Apredica 24-hour HepG2 Assay for Nuclear Size (AID 2282907); settings: high-content imaging, actives raise or lower the signal
# Procedure, shortened: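 HepG2, 24 hr dosing, 10-pt 0.39–200 uM, duplicates, 0.5% DMSO final; 3.7% formaldehyde fix, 0.5% Triton X-100; Hoechst 33342 nuclear stain; ArrayScan HCS, Cell Cycle analysis → nuclear size; bidirectional fit vs DMSO.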
# [3] = APR_HepG2_CellLoss_24hr: Apredica 24-hour HepG2 Assay for Cell Loss (AID 2282908); settings: high-content imaging;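 for AC50: fit in both directions so a hit may be cell loss or gain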
# Procedure, shortened: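 10-pt dose, 0.39–200 uM, n=2/plate; DMSO 0.5% v/v final as negative control. Fix 3.7% formaldehyde 30 min RT, permeabilize 0.5% Triton X-100, stain Hoechst 33342 2 ug/mL, image 20x. Nuclear count, bidirectional fit vs DMSO.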
# [4] = APR_HepG2_MicrotubuleCSK_24hr: Apredica 24-hour HepG2 Assay for Microtubule CSK Stabilty (AID 2282909); settings: HepG2 microtubule cytoskeleton imaging, actives raise or lower the signal
# Procedure, shortened: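 Human liver HepG2, 24 h dosing, 0.39–200 uM ×10 conc, dup, 0.5% DMSO. 3.7% formaldehyde fix, 0.5% Triton perm, anti-alpha-tubulin (1:200)/Cy5 secondary + Hoechst. HCS imaging, 6 fields/well; gain/loss fit vs DMSO.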
# [5] = APR_HepG2_MitoticArrest_24hr: Apredica 24-hour HepG2 Assay for Mitotic Arrest (AID 2282910); settings: high-content imaging, actives raise or lower the signal
# Procedure, shortened: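 HepG2 human liver cells were exposed to compounds at 0.39–200 uM (10 concentrations, duplicate) in 0.5% v/v DMSO for 24 hr, then fixed and immunostained for phospho-histone H3 with Hoechst 33342. Mitotic arrest came from HCS fluorescent imaging, fitted bidirectionally against DMSO.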
# [6] = APR_HepG2_MitoMass_24hr: Apredica 24-hour HepG2 Assay for Mitochondrial Mass (AID 2282912); settings: high-content imaging, actives raise or lower the signal
# Procedure, shortened: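 Mitochondrial mass is read as MitoTracker Red fluorescence intensity from automated imaging, with bidirectional curve fitting relative to DMSO. HepG2 cells received compound (0.39–200 uM, 0.5% DMSO final) for 24 hr and were dye-loaded (250 nM, 30 min) before formaldehyde fixation.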
# [7] = APR_HepG2_p53Act_24hr: Apredica 24-hour HepG2 Assay for p53 Activation (AID 2282913); settings: high-content imaging, actives raise or lower the signal;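 note: p53 protein immunofluorescence averaged per cell in HepG2 with Hoechst nuclei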
# Procedure, shortened: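 Read-out: Cy5 immunofluorescence for p53 in fixed, permeabilized HepG2, imaged by HCS with Hoechst-defined nuclei. Dosing was 24 hr at 0.39–200 uM in 0.5% DMSO. Curves were fitted bidirectionally relative to DMSO.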
# [8] = APR_HepG2_CellCycleArrest_72hr: Apredica 72-hour HepG2 Assay for Cell Cycle Arrest (AID 2282914); settings: high-content imaging, actives raise or lower the signal
# Procedure, shortened: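 HepG2, 72 hr exposure, 10-point 0.39–200 uM, duplicate, 0.5% DMSO final. Fix 3.7% formaldehyde 30 min RT, Triton X-100 0.5%, Hoechst 33342 2 ug/mL. ArrayScan 20x, six fields/well; DNA content per nucleus; bidirectional fit vs DMSO.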
# [9] = APR_HepG2_CellLoss_72hr: Apredica 72-hour HepG2 Assay for Cell Loss (AID 2282915); settings: high-content imaging
# Procedure, shortened: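 HepG2 cells were exposed for 72 hr to compounds at 0.39–200 uM (ten concentrations, duplicate) in 0.5% v/v final DMSO. Nuclei were stained with Hoechst 33342 after 3.7% formaldehyde fixation, imaged at 20x, and counted; fits bidirectional versus DMSO.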
SMILES,outcome [1],outcome [2],outcome [3],outcome [4],outcome [5],outcome [6],outcome [7],outcome [8],outcome [9],AC50 [9],AC50 [1],AC50 [3],AC50 [7],AC50 [8],AC50 [4],AC50 [5],AC50 [6],AC50 [2]
CCO[Si](CCCNC(N)=O)(OCC)OCC,inactive,inactive,inactive,inactive,inactive,inactive,inactive,inactive,inactive,,,,,,,,,
O=C1CCC(C2CCCCC2)CC1,inactive,inactive,inactive,inactive,inactive,inactive,inactive,inactive,inactive,,,,,,,,,
CO[C@H]1/C=C/O[C@@]2(C)Oc3c(C)c(O)c4c(O)c(c(/C=N/N5CCN(C)CC5)c(O)c4c3C2=O)NC(=O)/C(C)=C\C=C\[C@H](C)[C@H](O)[C@@H](C)[C@@H](O)[C@@H](C)[C@H](OC(C)=O)[C@@H]1C,inactive,inactive,inactive,inactive,inactive,inactive,inactive,inactive,,45.2 µM (active),,,,,,,,
O=C1c2ccccc2C(=O)N1CCc1noc(-c2ccc(CN3CCCCCC3)s2)n1,inactive,inactive,inactive,inactive,inactive,inactive,inactive,inactive,inactive,,,,,,,,,
O=C=NCCCCCCN=C=O,inactive,inactive,inactive,inactive,inactive,inactive,inactive,inactive,inactive,,,,,,,,,
CC(C)(O)c1ccc(CNC(=O)c2cccnc2Oc2ccc3nonc3c2)cc1,inactive,inactive,inactive,inactive,inactive,inactive,inactive,inactive,inactive,,,,,,,,,
O=c1c(-c2ccc(O)cc2)coc2cc(O)cc(O)c12,,inactive,,inactive,inactive,inactive,,,,42.9 µM (active),43.1 µM (active),32.6 µM (active),70.7 µM (active),47.4 µM (active),,,,
CC(=O)N1CCN(c2ccc(OC[C@H]3CO[C@](Cn4ccnc4)(c4ccc(Cl)cc4Cl)O3)cc2)CC1,inactive,inactive,,,inactive,inactive,inactive,inactive,,23.5 µM (active),,28.6 µM (active),,,103 µM (active),,,
CCN(Cc1cccc(S(=O)(=O)O)c1)c1ccc(C(=C2C=CC(=[N+](CC)Cc3cccc(S(=O)(=O)O)c3)C=C2)c2ccccc2S(=O)(=O)[O-])cc1,inactive,inactive,inactive,inactive,inactive,inactive,inactive,inactive,inactive,,,,,,,,,
Cc1cc(F)ccc1-c1cc(N2CC[C@@H](O)[C@H]2CO)ncc1N(C)C(=O)C(C)(C)c1cc(C(F)(F)F)cc(C(F)(F)F)c1,inactive,inactive,inactive,inactive,inactive,inactive,,inactive,,64.7 µM (active),,,94 µM (active),,,,,
O=C(Nc1ccc(Cl)cc1)Nc1ccc(Cl)c(Cl)c1,,inactive,,inactive,inactive,inactive,,,,5.54 µM (active),7.09 µM (active),4.01 µM (active),3.93 µM (active),16.6 µM (active),,,,
O=c1ccc2ccccc2o1,inactive,inactive,inactive,inactive,inactive,inactive,inactive,inactive,inactive,,,,,,,,,
CCCCCCCCCC(=O)O,inactive,inactive,inactive,inactive,inactive,inactive,inactive,inactive,inactive,,,,,,,,,
COc1cc(C(=O)NC2CCN(C)CC2)ccc1Nc1ncc2c(n1)N(C1CCCC1)CC(F)(F)C(=O)N2C,inactive,inactive,inactive,inactive,inactive,inactive,inactive,inactive,inactive,,,,,,,,,
CCCCCCCCCCCO,inactive,inactive,,inactive,,inactive,,inactive,,107 µM (active),,103 µM (active),107 µM (active),,,104 µM (active),,
Cc1ncc(CO)c(CO)c1O,inactive,inactive,inactive,inactive,inactive,inactive,inactive,inactive,inactive,,,,,,,,,
CCOC(=O)O[C@H](C)OC(=O)c1ccc2c(c1)cc(C(=O)NC1CCN(C(C)C)CC1)n2Cc1cc(-c2ccc(Cl)s2)on1,,inactive,,,,,,inactive,,8.32 µM (active),94.5 µM (active),9.26 µM (active),94.5 µM (active),,25 µM (active),10.1 µM (active),167 µM (active),
c1ccc(C[n+]2cccc3ccccc32)cc1,,inactive,,,inactive,,inactive,,,54.8 µM (active),178 µM (active),115 µM (active),,36.8 µM (active),100 µM (active),,167 µM (active),
CCCCCCCCOc1ccc(C(=O)c2ccccc2)c(O)c1,,inactive,inactive,inactive,inactive,inactive,inactive,,,91.6 µM (active),103 µM (active),,,164 µM (active),,,,

SMILES,outcome [1],outcome [2],outcome [3],outcome [4],outcome [5],outcome [6],outcome [7],outcome [8],outcome [9],AC50 [9],AC50 [1],AC50 [3],AC50 [7],AC50 [8],AC50 [4],AC50 [5],AC50 [6],AC50 [2]
CN(C)C(=O)C1(N2CCCCC2)CCN(CC[C@@]2(c3ccc(Cl)c(Cl)c3)CN(C(=O)c3ccccc3)CCO2)CC1,inactive,,,,,,,,,11.4 µM (active),,15.7 µM (active),22.9 µM (active),67.3 µM (active),65.2 µM (active),13.1 µM (active),7.74 µM (active),20.9 µM (active)
CCCCCc1ccc(N)cc1,inactive,inactive,inactive,inactive,inactive,inactive,inactive,inactive,inactive,,,,,,,,,
COc1ccc2cc(S(=O)(=O)N[C@H](CC(=O)N[C@H](Cc3ccc(CN4[C@H](C)CCC[C@@H]4C)cc3)C(=O)N(C)C(C)C)c3ccc4c(c3)OCO4)ccc2c1,inactive,,,,,,,inactive,,25.3 µM (active),,39.6 µM (active),20.4 µM (active),,7.6 µM (active),16 µM (active),12.7 µM (active),28.7 µM (active)
Oc1ccc2ccccc2c1,inactive,inactive,inactive,inactive,inactive,inactive,inactive,inactive,inactive,,,,,,,,,
CN1C(=O)N(c2ccccc2Br)Cc2cnc(Nc3ccc4c(c3)OCC(CO)O4)nc21 (configuration not stated),,inactive,,inactive,,inactive,,,,6.32 µM (active),8.95 µM (active),3.7 µM (active),4 µM (active),5.09 µM (active),,2.93 µM (active),,
CC[C@H](NC(=O)c1cc(F)ccc1NS(=O)(=O)c1cccc2cccnc12)c1ccccc1,inactive,inactive,inactive,inactive,inactive,inactive,inactive,inactive,,78.4 µM (active),,,,,,,,
CC(C)(C)c1cc(/C=C2\SC(N)=NC2=O)cc(C(C)(C)C)c1O,,inactive,,,,,,inactive,,32.4 µM (active),64.9 µM (active),53.1 µM (active),61.7 µM (active),,29.5 µM (active),52.3 µM (active),32.7 µM (active),
OCCO,inactive,inactive,inactive,inactive,inactive,inactive,inactive,inactive,inactive,,,,,,,,,
CCCCCCCCN(C)CCCCCCCC,inactive,inactive,inactive,inactive,inactive,inactive,inactive,inactive,inactive,,,,,,,,,
CC1(C)NC(=O)N(c2ccc([N+](=O)[O-])c(C(F)(F)F)c2)C1=O,inactive,inactive,inactive,inactive,inactive,inactive,inactive,inactive,,38.6 µM (active),,,,,,,,
CC(O)CC(C)(C)O (configuration not stated),inactive,inactive,inactive,inactive,inactive,inactive,inactive,inactive,,70.6 µM (active),,,,,,,,
Cc1ccc(C(C)C)cc1,inactive,inactive,inactive,inactive,inactive,inactive,inactive,inactive,inactive,,,,,,,,,
Cc1c2ccccc2c(C)c2c1ccc1ccccc12,,,,,,inactive,,,,40.3 µM (active),44.6 µM (active),56.1 µM (active),0.069 µM (active),6.16 µM (active),74.5 µM (active),49.3 µM (active),,77.3 µM (active)
O=C1O[C@H]([C@@H](O)CO)C(O)=C1O,inactive,inactive,inactive,inactive,inactive,inactive,inactive,inactive,,16.1 µM (active),,,,,,,,
O=C(O)Cn1c(=O)n(Cc2ccc(Br)cc2F)c(=O)c2ccc(Cl)cc21,inactive,inactive,inactive,inactive,inactive,inactive,inactive,inactive,inactive,,,,,,,,,
c1ccc2n[nH]nc2c1,inactive,inactive,inactive,inactive,inactive,inactive,inactive,inactive,inactive,,,,,,,,,
CC(C)(c1cc(Br)c(O)c(Br)c1)c1cc(Br)c(O)c(Br)c1,,inactive,,inactive,,inactive,inactive,,,56.7 µM (active),77 µM (active),92.1 µM (active),,82.9 µM (active),,96.3 µM (active),,
COc1cccc([C@H](O)C2CCN(CCc3ccc(F)cc3)CC2)c1OC,,inactive,inactive,inactive,inactive,inactive,inactive,inactive,,105 µM (active),75.2 µM (active),,,,,,,
O=C(OCCCCCCOC(=O)c1ccccc1)c1ccccc1,inactive,inactive,inactive,inactive,inactive,inactive,inactive,inactive,inactive,,,,,,,,,
